In PubChem BioAssay AID1259415 (National Center for Advancing Translational Sciences (NCATS), 2018):
In all, about 410,000 compounds went through this assay and about 18,000 (4.4%) were called active. Inconclusive results (about 7%) are left out. No stated cut-off is given here; in the data, active means activity change below about -60%; inconclusive means no clear call, values can overlap the other calls; inactive means above about -39%. The entries come from a sample that favours actives as a whole.

Assay: qHTS Assay for inhibitors of the human cytomegalovirus (HCMV)
Conditions: HFF cells, HCMV-luciferase reporter, 72 h; at 57.5 µM; active compounds read low
How it was run: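 Human foreskin fibroblasts infected with luciferase-reporter HCMV at MOI 1 PFU/cell, compounds at two doses. Luciferase measured 72 h post infection; normalized to buffer-only basal and Salinomycin (10uM) controls.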
On the % scale 0 is the no-effect control and ±100 the full control effect.

Row | Compound | activity change, negative = inhibition
1 | Cc1ccc2oc3c(c(=O)c2c1)C(c1ccc([N+](=O)[O-])cc1)N(CCCN1CCOCC1)C3=O (stereo unspecified) | 40.9% (inactive)
2 | C=C(C)CNC(=S)N/N=C/c1ccccc1OCC(=O)O | -63.4% (active)
3 | O=c1c2ccccc2nc(/C=C/c2ccco2)n1-c1ccccc1O | -24% (inactive)
4 | CC(=O)Nc1ccc(NC(=O)CCN2C(=O)C3CC=CCC3C2=O)cc1 (stereo unspecified) | 19.5% (inactive)
5 | O=C(COC(=O)C1(c2ccc(F)cc2)CCCC1)N1CCNC1=O | -24.2% (inactive)
6 | COc1cc(CNCCSc2nnnn2C)ccc1OCc1ccc(Cl)cc1Cl | -13.2% (inactive)
7 | CC(=O)Nc1ccc(NC(=O)COC(=O)C2CCC(C(C)(C)C)CC2)cc1 (stereo unspecified) | -11.6% (inactive)
8 | COC(=O)c1c(NC(=O)c2ccc(S(=O)(=O)N3CCOCC3)cc2)sc2c1CCN(C(C)C)C2 | -4.29% (inactive)
9 | CCc1ccc(CNCc2c(C(=O)O)n(Cc3ccc(F)cc3Cl)c3cc(OC)ccc23)cc1 | 15.2% (inactive)
10 | Cc1ccccc1-c1nc2scc(CCNC(=O)C(=O)Nc3ccc(F)cc3F)n2n1 | 2.08% (inactive)
11 | CS(=O)(=O)N(CC(=O)N/N=C/c1ccccn1)c1ccc(Oc2ccccc2)cc1 | -1.4% (inactive)
12 | CCOc1cccc(/C=N/NC(=S)NCCN2CCOCC2)c1O | -99.8% (active)
13 | CCOc1ccc(N(Cc2ccccc2)C(=O)c2nc(SCC)ncc2Cl)cc1 | -68.2% (active)
14 | COc1cc(C(=O)Nc2cc(C(F)(F)F)ccc2N2CCOCC2)ccc1O | 37.5% (inactive)
15 | COc1ccc(S(=O)(=O)NCC(c2ccc(N(C)C)cc2)N2CCCC2)cc1 (stereo unspecified) | -4.35% (inactive)
16 | Cc1ccc(CNC(=O)C2CC(c3ccccc3[N+](=O)[O-])=NO2)o1 (stereo unspecified) | -11.5% (inactive)
17 | O=C(Oc1ccc(-c2nnco2)cc1)c1ccc(F)c(S(=O)(=O)N2CCOCC2)c1 | 34.8% (inactive)
18 | CCOC(=O)C1Sc2[nH]c(=O)sc2C(c2ccc(Cl)cc2)C1C(=O)OCC (stereo unspecified) | -32.8% (inactive)
19 | NC(=O)c1ncc(C(F)(F)F)cc1Oc1ccc(F)cc1 | 0.451% (inactive)
20 | COc1ccccc1N1CCN(S(=O)(=O)CCNC(=O)COc2ccc(F)cc2)CC1 | 65.8% (inactive)
21 | CCOC(=O)c1scc(-c2ccccc2)c1S(=O)(=O)Nc1ccccc1F | -9.83% (inactive)
22 | O=C(CCCCn1c(=O)c2ccccc2n(CC(=O)Nc2cccc(C(F)(F)F)c2)c1=O)NCc1ccc2c(c1)OCO2 | -22.6% (inactive)

Row | Compound | activity change, negative = inhibition
23 | CC(NC(=O)c1ccccc1F)c1cccc2ccccc12 (stereo unspecified) | -5.98% (inactive)
24 | Cc1noc2ncnc(NCc3ccccc3Cl)c12 | -26.2% (inactive)
25 | C#CC(C)(CC)NC(=O)Cn1nnc(-c2ccc(OCc3c(F)cccc3Cl)cc2)n1 (stereo unspecified) | -28.3% (inactive)
26 | CC1(C(=O)Nc2ccc3c(c2)OCCO3)CCN1C(=O)Cc1cc(F)ccc1F (stereo unspecified) | 20.3% (inactive)
27 | O=C(NC1CCCC1)c1csc(C(O)c2cccc(Cl)c2)n1 (stereo unspecified) | -12.9% (inactive)
28 | O=C(NC1(C(F)(F)F)NC(=O)N(Cc2cccnc2)C1=O)c1ccccc1Cl (stereo unspecified) | -16% (inactive)
29 | CC(C)c1ccc(-c2noc(C3CCCN(S(C)(=O)=O)C3)n2)cc1 (stereo unspecified) | -15.2% (inactive)
30 | COc1ccc(CCNC(=O)CCCCn2c(=O)c3ccccc3n(Cc3ccccc3)c2=O)cc1OC | -9.1% (inactive)
31 | COc1ccc(CNC(=O)COc2cccnc2[N+](=O)[O-])cc1 | 1.06% (inactive)
32 | CC(=O)c1ccc(NC(=O)CSc2nc(-c3ccccc3F)nc3c2c(=O)n(C)c(=O)n3C)cc1 | 0.932% (inactive)
33 | COc1ccc(NC(=O)CCCN2C(=O)CCn3nc(-c4cn(C)c5ccccc45)cc32)cc1OC | -28.9% (inactive)
34 | CCC(=O)N1c2ccccc2CC1C(=O)N1CCN(c2cccc(OC)c2)CC1 (stereo unspecified) | 16.8% (inactive)
35 | Cc1nn(-c2ccc(N3CCCCC3)nn2)c(C)c1CCC(=O)NCc1ccc(F)cc1 | -11.9% (inactive)
36 | CCOC(=O)c1cccc(NC(=O)C2CCN(c3ncnc4c3nc3n4CCCCC3)CC2)c1 | 4.29% (inactive)
37 | c1ccc2c(c1)OCC(CNc1ncnc3nc[nH]c13)O2 (stereo unspecified) | -61.6% (active)
38 | O=C(Nc1ccccc1C(=O)N1CCOCC1)c1ccc(CSc2ccccc2)cc1 | -24.2% (inactive)
39 | COc1ccc(Cl)cc1NC(=O)CSc1nc(-c2cccs2)cc(C(F)(F)F)n1 | -23.8% (inactive)
40 | COc1cc(Cl)c(C)cc1Nc1nnc(-n2nc(C)cc2C)c2ccccc12 | 16.8% (inactive)
41 | Cc1cc(C(=O)N2CCC(C(=O)O)CC2)c(C(F)(F)F)o1 | 0.635% (inactive)
42 | O=C(NCc1cccc(C(F)(F)F)c1)c1cccc(S(=O)(=O)N2CCN(Cc3ccccc3)CC2)c1 | 0.707% (inactive)
43 | COc1cc(NS(=O)(=O)c2ccc3ccccc3c2)c2ncccc2c1 | -79.8% (active)
44 | CCNC(=O)CC1C(=O)N(c2ccc(F)cc2)C(=O)N1Cc1ccc(C)cc1 (stereo unspecified) | -4.44% (inactive)

Row | Compound | activity change, negative = inhibition
45 | CC(C)c1ccc(NC(=O)C2CCN(c3nc(-c4ccc(C(C)C)cc4)no3)CC2)cc1 | -71.9% (active)
46 | CCOc1ccccc1CNCc1c(C(=O)O)c(C)n(Cc2ccc(C)cc2)c1C | 2.89% (inactive)
47 | O=C(NCc1ccccc1CN1CCCC1)c1cccc(S(=O)(=O)Nc2ccc(F)cc2)c1 | 56.8% (inactive)
48 | CCC(=O)N1CCN(c2ccccc2NC(=O)COc2cccc(C)c2C)CC1 | -63.8% (active)
49 | O=C(CS(=O)(=O)c1cccc2nsnc12)N1CCN(c2cccc(Cl)c2)CC1 | -13.3% (inactive)
50 | COc1ccc(CNc2ncnc3ccccc23)cc1 | -91.4% (active)
51 | O=C(Cc1cccs1)N(CC1CCCO1)C1(C(=O)NC2CCCCC2)CCCCC1 (stereo unspecified) | -20.9% (inactive)
52 | COc1ccc(C2NC(=O)N(C)C3=C2C(=O)N(c2ccc(C(=O)O)cc2)C3)cc1 (stereo unspecified) | 15.3% (inactive)
53 | O=C(NCCC1=CCCCC1)c1ccc2c(c1)N(Cc1ccccc1F)C(=O)c1ccccc1S2(=O)=O | 2.55% (inactive)
54 | O=S(=O)(c1cnccc1N1CCN(/N=C/c2ccc(Br)cc2)CC1)N1CCCCC1 | -6.47% (inactive)
55 | COC(=O)CN1C(=O)CSc2ccc(S(=O)(=O)Nc3cc(C)ccc3C)cc21 | -71.2% (active)
56 | Cc1cccc2c(=O)cc(CSc3ccccc3NC(=O)C(C)C)[nH]c12 | 45.6% (inactive)
57 | COc1cc2nc(SCc3ccc(F)cc3)n3nc(CCn4c(C)nc5ccccc54)nc3c2cc1OC | -1.21% (inactive)
58 | O=C(COc1ccccc1)N1CCN=C1SCc1cccc(F)c1 | -11.8% (inactive)
59 | COc1cc(C(=O)NCc2ccncc2)cc(Br)c1OCc1ccccc1 | -62.2% (active)
60 | Cc1ccc(C(=O)Nc2nnc(C3=COCCO3)o2)cc1C | -0.804% (inactive)
61 | CCC(=O)N1CCc2cc(S(=O)(=O)NC(C(=O)NCCc3ccc(C)cc3)C(C)C)ccc21 (stereo unspecified) | 12.8% (inactive)
62 | O=C1C=CN2CCCC2CC1 (stereo unspecified) | -5.48% (inactive)
63 | CCOc1ccc(S(=O)(=O)Nc2ccncc2)c(C)c1C | -26.1% (inactive)
64 | C=CCNc1ncnc2ccc(Br)cc12 | -60.6% (active)
65 | S=c1[nH]nc2c3c4c(sc3ncn12)CCCC4 | -26.7% (inactive)
66 | Cc1cc(C)c(C#N)c(Nc2cccc(Br)c2)n1 | 34% (inactive)

Row | Compound | activity change, negative = inhibition
67 | Brc1ccc(Nc2c3c(nc4ncnn24)CCC3)cc1 | -30.4% (inactive)
68 | CN(C)CCNC(=O)Cc1ccc([N+](=O)[O-])cc1 | -3.93% (inactive)
69 | O=C(CCN1CCc2ccccc2C(O)(c2ccccc2)C1)c1ccc2c(c1)OCCO2 (stereo unspecified) | 25.7% (inactive)
70 | Cc1nn(-c2ccccc2)c2c1C(c1cccc([N+](=O)[O-])c1)N(c1ccccc1)C(=O)N2 (stereo unspecified) | -9.36% (inactive)
71 | Cc1ccc(C)c(S(=O)(=O)N(C)c2ccc(OC(=O)C3CCN(C(=O)c4ccc(F)cc4)CC3)cc2)c1 | -83.9% (active)
72 | COc1ccc(OC)c(NC(=O)/C=C/c2ccc(C)o2)c1 | 33% (inactive)
73 | COc1cc(NC(=O)c2cc([N+](=O)[O-])ccc2Br)ccc1NC(=O)c1ccco1 | -60.9% (active)
74 | Cc1cccc(N2CCN(S(=O)(=O)c3ccc(-c4cc(C)no4)s3)CC2C)c1 (stereo unspecified) | 15.2% (inactive)
75 | COc1cccc(N2CC(NS(=O)(=O)c3ccc(Cl)cc3)CC2=O)c1 (stereo unspecified) | -10.8% (inactive)
76 | CCCOC(=O)c1c(NC(=O)c2cnn3c2NC(c2ccccc2)CC3C(F)(F)F)sc2c1CCCC2 (stereo unspecified) | -29.2% (inactive)
77 | Cc1oc2c(c1C(=O)Nc1ccc(F)c(F)c1)C1=NCCN1C=N2 | -2.2% (inactive)
78 | C[C@@H]1NS(=O)(=O)c2cc(Cl)ccc2O[C@@H]1c1ccccc1 | -16.5% (inactive)
79 | CCOC(=O)N1CCN(C(=O)COCc2cc(-c3ccc4c(c3)OCO4)on2)CC1 | -33.7% (inactive)
80 | Cc1cc(C)cc(NC(=O)Cn2nc(N3CCN(c4ccccc4)CC3)ccc2=O)c1 | -10.6% (inactive)
81 | C/C(=N\Nc1nc(N2CCOCC2)nc(N2CCOCC2)n1)c1ccc([N+](=O)[O-])cc1 | -66% (active)
82 | Cc1ccc2nc(N3CCN(c4cccc(Cl)c4)CC3)c3nnnn3c2c1 | -71.6% (active)
83 | Cc1c(-c2cccc(NC(=O)C(C)(C)C)c2)nc2ncccn12 | -37.8% (inactive)
84 | COc1ccc(-c2[nH]c3c(c2-c2c(-n4cccc4)n(C)c(=O)n(C)c2=O)c(=O)n(C)c(=O)n3C)cc1 | 12.5% (inactive)
85 | CCOC(=O)c1c(NC(=O)c2ccc(S(=O)(=O)N3CCCC(C)C3)cc2)sc2c1CCN(C(C)C)C2 (stereo unspecified) | -62.5% (active)
86 | CCCCNC(=O)CSc1nc2cc3c(cc2c(=O)n1CCCCCC(=O)NCc1ccc2c(c1)OCO2)OCO3 | 25.2% (inactive)
